Results taken from PubChem BioAssay (NCATS).
Records with an inconclusive call do not appear. The source made the active and inactive calls. Calls follow the shape of the dose curve; as a rule, active = well fitted cell-killing curve with a large enough effect; inconclusive = small, poorly fitted or top-dose-only effect, or effect the other way; inactive = no such curve, though single readings can be large or run the other way.

Legend:
[1] = Quantitative High-Throughput drug screen in 47 multiple myeloma cell lines against the NCATS MIPE library collection: Delta47_JCRB cell viability assay (AID 1918925; also: nearly all actives have a fitted effect of over 45% in size)
Procedure, shortened: (§1)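 Steps: seed 500 cells per well; pin-transfer MIPE 4.0 library; incubate 48 h at 37C, 5% CO2, humidified; add CellTiter-Glo, 5 min room temperature; read luminescence.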

[2] = Quantitative High-Throughput drug screen in 47 multiple myeloma cell lines against the NCATS MIPE library collection: EJM_DSMZ cell viability assay (AID 1918926; also: nearly all actives have a fitted effect of over 30% in size)
Procedure, shortened: as §1

[3] = Quantitative High-Throughput drug screen in 47 multiple myeloma cell lines against the NCATS MIPE library collection: ARP1_JJKsccF8 cell viability assay (AID 1918928; also: nearly all actives have a fitted effect of over 40% in size)
Procedure, shortened: (§2)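 Each line was plated at 500 cells/well and treated 48 h with library drugs. Viability came from CellTiter-Glo luminescence relative to DMSO and cell-free medium controls.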

[4] = Quantitative High-Throughput drug screen in 47 multiple myeloma cell lines against the NCATS MIPE library collection: ARD_JJKsccE7 cell viability assay (AID 1918929)
Procedure, shortened: as §1

[5] = Quantitative High-Throughput drug screen in 47 multiple myeloma cell lines against the NCATS MIPE library collection: Karpas620_DSMZ cell viability assay (AID 1918959); also: nearly all actives have a fitted effect of over 30% in size
Procedure, shortened: (§3)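 qHTS of the MIPE 4.0 collection: 500 myeloma cells/well, 48 h drug exposure at 37C in 5% CO2, then CellTiter-Glo for 5 min at room temperature before luminescence reading.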

[6] = Quantitative High-Throughput drug screen in 47 multiple myeloma cell lines against the NCATS MIPE library collection: KMM1_JCRB cell viability assay (AID 1918960); also: nearly all actives have a fitted effect of over 30% in size;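 as to viability (% of DMSO): 100% = DMSO-treated cells and 0% = medium-only wells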
Procedure, shortened: as §2

[7] = Quantitative High-Throughput drug screen in 47 multiple myeloma cell lines against the NCATS MIPE library collection: Karpas417_ECACC cell viability assay (AID 1918961); details: Karpas417 myeloma viability, CellTiter-Glo ATP luminescence, 48 h; viability (% of DMSO): at 45.8 µM (top of the series)
Procedure, shortened: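 Luminescent ATP measurement with CellTiter-Glo gives viability, scaled between DMSO-only wells (100%) and media-only wells (0%). Cells, 500 per well, faced library compounds for 48 hours at 37C.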

[8] = Quantitative High-Throughput drug screen in 47 multiple myeloma cell lines against the NCATS MIPE library collection: KHM11_PLB cell viability assay (AID 1918962); also: nearly all actives have a fitted effect of over 35% in size
Procedure, shortened: as §3

[9] = Quantitative High-Throughput drug screen in 47 multiple myeloma cell lines against the NCATS MIPE library collection: AMO1_DSMZ cell viability assay (AID 1918927; also: nearly all actives have a fitted effect of over 30% in size)
Procedure, shortened: as §1
Potency is read from the fitted curve at half-maximal effect.

CC(=O)SC[C@@H](C)C(=O)N1CCC[C@H]1C(=O)N[C@@H](Cc1ccccc1)C(=O)O
Potency [1]: inactive
Potency [2]: inactive
Potency [3]: inactive
Potency [4]: inactive
Potency [5]: inactive
Potency [6]: inactive
Potency [7]: inactive
Potency [8]: inactive

Nc1ccn([C@@H]2O[C@H](CO)[C@H](O)C2(F)F)c(=O)n1
Potency [1]: 0.0418 µM (active)
Potency [9]: 0.059 µM (active)
Potency [4]: 0.296 µM (active)
Potency [5]: 0.469 µM (active)
Potency [6]: 0.0833 µM (active)
Potency [8]: 5.9 µM (active)

COc1cc(C(C)C)c2c(c1)S(=O)(=O)N(COc1cc(=O)n3cccc(OCCN4CCCCC4)c3n1)C2=O
Potency [1]: 16.6 µM (active)
Potency [2]: 18.7 µM (active)
Potency [9]: 13.2 µM (active)
Potency [5]: 20.9 µM (active)
Potency [6]: 26.4 µM (active)

Cc1cc(Nc2cc(N3CCN(C)CC3)nc(C=Cc3ccccc3)n2)n[nH]1
Potency [1]: 3.82 µM (active)
Potency [2]: 38.2 µM (active)
Potency [4]: 13.6 µM (active)
Potency [5]: 12.1 µM (active)

Cc1nc(Nc2n[nH]c3c2CN(C(=O)N[C@H](CN(C)C)c2ccccc2)C3(C)C)c2sccc2n1
Potency [1]: 0.0332 µM (active)
Potency [2]: 1.48 µM (active)
Potency [9]: 0.0743 µM (active)
Potency [6]: 0.105 µM (active)
Potency [8]: 0.0132 µM (active)

CC1(C)CCC(c2ccc(Cl)cc2)=C(CN2CCN(c3ccc(C(=O)NS(=O)(=O)c4ccc(N[C@H](CCN5CCOCC5)CSc5ccccc5)c(S(=O)(=O)C(F)(F)F)c4)cc3)CC2)C1
Potency [1]: 7.43 µM (active)
Potency [2]: 8.33 µM (active)
Potency [3]: 13.2 µM (active)
Potency [4]: 2.64 µM (active)
Potency [5]: 0.0187 µM (active)
Potency [8]: 6.62 µM (active)

COc1cc(OC2CCN(C)CC2)ccc1Nc1ncc2c(n1)n(C1CCCC1)c(=O)n2C
Potency [1]: 5.9 µM (active)
Potency [9]: 11.8 µM (active)
Potency [4]: 9.35 µM (active)
Potency [5]: 23.5 µM (active)
Potency [8]: 6.62 µM (active)

Clc1ccc2ncc(-c3cccc(NC4CNC4)n3)n2c1
Potency [2]: 18.7 µM (active)
Potency [9]: 4.69 µM (active)
Potency [3]: 23.5 µM (active)
Potency [5]: inactive
Potency [6]: 2.35 µM (active)
Potency [7]: inactive
Potency [8]: 8.33 µM (active)

C[C@]12CC[C@H](O)CC1=CCC1C2CC[C@]2(C)C(n3cnc4ccccc43)=CCC12 (some centres not stated)
Potency [9]: inactive
Potency [4]: inactive
Potency [6]: inactive
viability (% of DMSO) [7]: 109% (active)

O=C(O)CCCc1c[nH]c2ccccc12
Potency [1]: inactive
Potency [4]: inactive
Potency [5]: inactive
Potency [6]: inactive

COc1cc2c(Nc3ccc(NC(=O)c4ccccc4)cc3)ncnc2cc1OCCCN1CCOCC1
Potency [1]: 8.33 µM (active)
Potency [3]: 20.9 µM (active)
Potency [5]: inactive
Potency [6]: 6.62 µM (active)
viability (% of DMSO) [7]: 112% (active)
Potency [8]: 8.33 µM (active)

C=CC(=O)Nc1cccc(Oc2nc(Nc3ccc(N4CCN(C)CC4)cc3OC)ncc2Cl)c1
Potency [1]: 0.0296 µM (active)
Potency [7]: inactive

O=C(O)[C@H](Cc1c[nH]c2ccccc12)N1C(=O)c2ccccc2C1=O
Potency [2]: inactive
Potency [9]: inactive
Potency [3]: inactive
Potency [5]: inactive
Potency [6]: inactive

CCS(=O)(=O)c1cccc(-c2cc(C(=O)NC3CCN(C)CC3)c(C)c3[nH]c4ncc(C)cc4c23)c1
Potency [1]: 0.662 µM (active)
Potency [3]: 2.09 µM (active)
Potency [4]: 3.32 µM (active)
Potency [5]: 1.66 µM (active)
Potency [6]: 2.96 µM (active)
Potency [8]: 0.526 µM (active)

O=C(O)CO.[NH2-].[NH2-].[Pt+2]
Potency [9]: inactive

CC(C)(C)NC(=O)[C@H]1CN(Cc2cccnc2)CCN1C[C@@H](O)C[C@@H](Cc1ccccc1)C(=O)N[C@H]1c2ccccc2C[C@H]1O
Potency [4]: inactive
Potency [5]: inactive
Potency [7]: inactive

CN1c2cc(O)c(N=NC(N)=O)cc2CC1S(=O)(=O)O (configuration not stated)
Potency [2]: inactive
Potency [3]: inactive
Potency [4]: 0.0012 µM (active)
Potency [6]: inactive

C=CC(=O)Nc1cc2c(Nc3ccc(F)c(Cl)c3)ncnc2cc1OCCCN1CCOCC1
Potency [1]: 2.96 µM (active)
Potency [8]: inactive

Nc1cccc(-c2cc3c(Oc4cccc(O)c4)ncnc3[nH]2)c1
Potency [3]: 20.9 µM (active)
Potency [4]: inactive
Potency [8]: 16.6 µM (active)

Cc1cn2cc(C(=O)N(C)CCO)cc(N[C@@H]3CCOc4cccc(C)c43)c2n1
Potency [1]: inactive
Potency [3]: inactive
Potency [6]: inactive

O=C(C=Cc1cccnc1)NCCCCC1CCN(C(=O)c2ccccc2)CC1
Potency [2]: inactive
Potency [6]: 0.0148 µM (active)
Potency [7]: 13.2 µM (active)
Potency [8]: 0.0235 µM (active)

COc1c(N2C[C@@H]3CCCN[C@H]3C2)c(F)cc2c(=O)c(C(=O)O)cn(C3CC3)c12
Potency [1]: inactive
Potency [3]: 37.2 µM (active)
Potency [5]: inactive

CN(C)CC(C)(C)CNc1nn2c(-c3ccccc3)nnc2cc1C1CCC1
Potency [1]: 13.2 µM (active)
Potency [4]: inactive
Potency [5]: 14.8 µM (active)

NC1(Cc2ccc(Cl)cc2)CCN(c2ncnc3[nH]ccc23)CC1
Potency [1]: 0.935 µM (active)
Potency [3]: 2.96 µM (active)
Potency [4]: 0.935 µM (active)
Potency [6]: 3.72 µM (active)
Potency [8]: 2.96 µM (active)

CNC(=O)c1ccc(-c2cnc3ncc(Cc4ccc5ncccc5c4)n3n2)cc1F
Potency [9]: inactive
Potency [5]: inactive
Potency [6]: inactive
Potency [8]: inactive

COc1cc2c(Oc3ccc4[nH]c(C)cc4c3F)ncnc2cc1OCCCN1CCCC1
Potency [1]: 3.32 µM (active)
Potency [3]: 23.5 µM (active)
Potency [5]: 2.96 µM (active)
Potency [6]: 2.35 µM (active)
Potency [8]: 4.69 µM (active)

Nc1nccc(Oc2ccc(NC(=O)c3c[nH]cc(-c4ccc(F)cc4)c3=O)cc2F)c1Cl
Potency [1]: 16.6 µM (active)
Potency [3]: 14.8 µM (active)
Potency [4]: 6.62 µM (active)
Potency [8]: 18.7 µM (active)

Nc1ccc(S(=O)(=O)Nc2ncccn2)cc1
Potency [2]: inactive
Potency [9]: inactive
Potency [4]: inactive
Potency [5]: inactive

O=C(O)Cn1nnc(-c2cc(N3CCC(Oc4cc(F)ccc4Br)CC3)no2)n1
Potency [1]: inactive
Potency [3]: inactive
Potency [5]: inactive
Potency [6]: inactive

Cn1c(CNc2ccc(C(=N)N)cc2)nc2cc(C(=O)N(CCC(=O)O)c3ccccn3)ccc21
Potency [2]: 0.0006 µM (active)
Potency [9]: inactive
Potency [3]: inactive
Potency [4]: inactive
Potency [5]: inactive
Potency [8]: inactive

CCC(=C(c1ccccc1)c1ccc(OCCN(C)C)cc1)c1ccccc1
Potency [1]: 23.5 µM (active)
Potency [4]: 20.9 µM (active)
Potency [5]: 23.5 µM (active)
Potency [7]: 14.8 µM (active)

CCN1CCN(Cc2ccc(-c3cc4c(N[C@H](C)c5ccccc5)ncnc4[nH]3)cc2)CC1
Potency [4]: 0.0469 µM (active)
Potency [5]: 0.0332 µM (active)
Potency [6]: 0.0743 µM (active)
Potency [7]: 8.33 µM (active)
Potency [8]: 5.9 µM (active)

Cc1cnc(-c2cnc(NCCNc3ccc(C#N)cn3)nc2-c2ccc(Cl)cc2Cl)[nH]1
Potency [4]: inactive
Potency [5]: inactive
Potency [8]: 16.6 µM (active)

CC(C)Nc1cc(C(F)(F)F)cc2nc(NC(=O)c3cccnc3)nn12
Potency [2]: 14.8 µM (active)
Potency [4]: inactive
Potency [5]: inactive

CC(C)(C)c1cc(NC(=O)Nc2ccc(-c3cn4c(n3)sc3cc(OCCN5CCOCC5)ccc34)cc2)no1
Potency [2]: 18.7 µM (active)
Potency [5]: inactive

N#Cc1c(O)c2c(-c3ccc(-c4ccccc4O)cc3)csc2[nH]c1=O
Potency [1]: inactive
Potency [3]: inactive
Potency [4]: inactive
Potency [6]: inactive

Cc1nc2ccc(CN(C)c3ccc(C(=O)N[C@@H](CCC(=O)O)C(=O)O)s3)cc2c(=O)[nH]1
Potency [2]: inactive
Potency [9]: 0.0662 µM (active)
Potency [3]: 0.0209 µM (active)
Potency [5]: inactive
Potency [7]: inactive

O=C(CCCCCCC(=O)Nc1ccc([C@H]2O[C@@H](CSc3nc(-c4ccccc4)c(-c4ccccc4)o3)C[C@@H](c3ccc(CO)cc3)O2)cc1)NO
Potency [1]: 11.8 µM (active)
Potency [3]: 10.5 µM (active)
Potency [4]: inactive
Potency [6]: inactive
Potency [8]: 14.8 µM (active)

C[C@]1(CO)CN(c2cc(C(=O)Nc3ccc4c(c3)-c3c(c(C(N)=O)nn3-c3ccc(F)cc3)CC4)c(Cl)cn2)C[C@@]1(C)CO
Potency [1]: 9.35 µM (active)
Potency [5]: 1.66 µM (active)
Potency [7]: 2.64 µM (active)
Potency [8]: 4.18 µM (active)

C=C1C(=CC=C2CCCC3(C)[C@@H]([C@H](C)C=CC=CC(O)(CC)CC)CC[C@@H]23)C[C@@H](O)C[C@@H]1O (some centres not stated)
Potency [2]: 18.7 µM (active)
Potency [9]: 14.8 µM (active)
Potency [3]: 20.9 µM (active)
Potency [4]: 16.6 µM (active)
Potency [5]: 20.9 µM (active)
Potency [6]: 20.9 µM (active)
